Among the data in PubChem BioAssay are viability and inhibition values, retold here.

Structures are written as SMILES. Results filed as inconclusive are left out. Calls of active or inactive are those of the source.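 How the source made its calls, unless noted: active means inhibition over a set limit, the all-compound mean plus 3 SD, in both replicate runs; inconclusive means over that limit in just one replicate run; inactive means at or under that limit in both runs.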

A short description of the first assay: growth suppression of beta-catenin knockout HCT116, pilot screen, human colon tumor cells (AID 823;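 active means cell viability at or below a set limit in both duplicate runs, the limit being the all-compound median minus 4 SD, cut at about 23% in these data, passing the limit was not always enough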;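 further: 0% = wells killed by 20 µM Hyamine and 100% = untreated DMSO cell wells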). To be noted: CellTiter-Glo, 60 h, at 10 µM, hits give low values.
In the case of `CCn1cc(C(=O)N2CCN(c3ccccn3)CC2)c2cc(OC)c(OC)cc2c1=O`, the viability is 104% (inactive).
On the same count and under the same terms, under `CCCCNC(=O)C1C2C=CC3(CN(Cc4ccc(C)cc4)C(=O)C13)O2` (centres undefined) stands 95.1% (inactive).
Regarding `COc1ccc(CNC(=O)c2ccc(NC(=O)C3CCCO3)cc2)cc1` (centres undefined), the viability is 98.6% (inactive).
Regarding `O=C(CNC(=O)Cn1ccc2ccccc2c1=O)NCCCN1CCN(c2cccc(Cl)c2)CC1`, the viability is 57.3% (inactive).
Still for that read-out and setting: under `CCN1CCN(Cc2nc3c(c(=O)n(C)c(=O)n3C)n2CCCc2ccccc2)CC1` stands 91% (inactive); under `COCc1cc(=O)n2c(-c3ccccc3OC)n[nH]c2n1`, 92.7% (inactive).
Still for that read-out and setting: under `Cc1ccccc1C(=O)Nc1nnc(-c2ccc(F)cc2)o1` stands 33% (inactive); under `COc1ccc(-c2cc(NCCc3ccncc3)n3ncnc3n2)cc1`, 95.2% (inactive).
Still for that read-out and setting: next, `CCN(CC)c1ccc(NC(=O)c2ccc(NC(=O)C3CCCO3)cc2)c(C)c1` (centres undefined): 94.8% (inactive); `CCC1(C)Cc2c(sc3c2c2ncnn2c2nnc(SCC(=O)NCc4ccco4)n32)CO1` (centres undefined): 58.1% (inactive); `CCN(Cc1ccncc1)C(=O)c1cccc(S(=O)(=O)N2CCOCC2)c1`: 99.1% (inactive).
Consider `CC(C)c1ccc(-c2nc(N3CCCC3)nc3n[nH]c(N)c23)cc1`, for which the viability is 69.8% (inactive).
On the same count and under the same terms, under `CCOC(=O)N1CCN(C(=O)CCc2nc3sc4c(c3c(=O)[nH]2)CCCC4)CC1` stands 104% (inactive); under `COc1ccc(-c2nc(N3CCOCC3)nc3n[nH]c(N)c23)cc1`, 74.7% (inactive).
Same read-out and setting: next, `OC(COCc1cccs1)CN1CCN(c2ccccn2)CC1` (centres undefined): 101% (inactive).
Regarding `CCOC(=O)c1cc(NC(=O)OC)c(C)nc1C`, the viability was 106% (inactive).
The same measure, in the same setting: under `COc1cc(-c2nc3cnccn3c2Nc2ccc3c(c2)OCCO3)ccc1O` stands 84.5% (inactive).
Same read-out and setting: next, `CN1CCc2c(sc3c2c(=O)n(-c2ccc(Cl)cc2)c2nncn32)C1`: 92.1% (inactive); `C(=N\c1nccs1)/c1c[nH]c2ccccc12`: 92.4% (inactive); `CCN1CCN(Cc2nc3c(c(=O)n(C)c(=O)n3C)n2C(C)C(C)=O)CC1` (centres undefined): 89.7% (inactive).
Same read-out and setting: under `CCCCn1c(C(C)NC(=O)c2cccs2)nc2ccccc21` (centres undefined) stands 89% (inactive); under `CCn1cc(C(=O)NCc2cccnc2)c2cc(OC)c(OC)cc2c1=O`, 95.7% (inactive).
With `O=C1C(Cl)=C(Nc2ccccc2O)C(=O)N1c1ccccc1`, the viability was 81.7% (inactive).
The same measure, in the same setting: next, `O=C(NCc1nc2ccccc2[nH]1)c1ccc(S(=O)(=O)N2CCOCC2)cc1`: 85.8% (inactive).

A further assay can be described thus: inhibitors of the yeast RAM network, pilot screen, dse1pr::URA3 reporter, 5-FOA selection (AID 869).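 Further: 0% = DMSO wells with no growth and 100% = 10 µM 1-NA-PP1 with full growth; RAM network block rescues cells from 5-FOA so hits raise OD615 growth.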 To be noted: S. cerevisiae dse1pr::URA3 5-FOA growth, OD615, 2 d; at 10 µM; hits give high values; strain carries analog-sensitive mutant Cbk1 kinase.
In the case of `Cc1cc(C)c(C)c(S(=O)(=O)Nc2ccccc2C(=O)NCCCn2ccnc2)c1C`, the inhibition is 0.75% (inactive).
On the same count and under the same terms, next, `COc1ccc(N2CCN(CCCNC(=O)CCCn3c(=O)[nH]c4ccsc4c3=O)CC2)cc1`: 2.75% (inactive); `CC12COC3(C(=O)Nc4cccnc4)CC1CCC32C` (centres undefined): 1.51% (inactive).
On the same count and under the same terms, next, `CCOC(=O)C1CCN(C(=O)c2ccc(NC(=O)C3CCCO3)cc2)CC1` (centres undefined): 1.09% (inactive); `O=C(CSc1oc(-c2ccc(F)cc2)nc1S(=O)(=O)c1ccccc1)NCC1CCCO1` (centres undefined): 2.46% (inactive); `O=C(NCC1COc2ccccc2O1)c1ccc(NC(=O)C2CCCO2)cc1` (centres undefined): 4.43% (inactive).
Same read-out and setting: under `COc1ccc(N2CCN(CCNC(=O)c3ccc(NC(=O)C4CCCO4)cc3)CC2)cc1` (centres undefined) stands 1.68% (inactive).
On to `CC(C)N(C(=O)C1CC(=O)OC12CCCCC2)C(C)C` (centres undefined), for which the inhibition was 1.32% (inactive).
Still for that read-out and setting: next, `Cn1nnc2c(NCc3ccco3)nccc21`: 3.05% (inactive); `CCCCNC(=O)c1ccc(NC(=O)C2CCCO2)cc1` (centres undefined): 1.81% (inactive).
Still for that read-out and setting: next, `CC1Cc2ccccc2N1C(=O)CCS(=O)(=O)c1cccc2nonc12` (centres undefined): 0.56% (inactive); `O=C(NCc1cccs1)C1CCCN(S(=O)(=O)c2ccc3c(c2)OCO3)C1` (centres undefined): 1.46% (inactive).
As to `O=C(CCCOc1ccccc1)Nc1nnc(C2CCCO2)s1` (centres undefined), the inhibition is 3.7% (inactive).
The same measure, in the same setting: next, `CC(C)Sc1nc(NCc2ccco2)c2c3c(sc2n1)COC(C)(C)C3`: -0.26% (inactive); `CC(=O)c1c(C)n(-c2ccc(N(C)C)cc2)c2ccc(OCC(N)=O)cc12`: 2.3% (inactive).
With `O=C(CS(=O)(=O)c1c[nH]c2ccccc12)Nc1ccc2c(c1)OCCO2`, the inhibition was 2.55% (inactive).
Consider `CCn1cc(C(=O)N2CCN(c3ccccn3)CC2)c2cc(OC)c(OC)cc2c1=O`, for which the inhibition is 0.495% (inactive).
As to `CCCCNC(=O)C1C2C=CC3(CN(Cc4ccc(C)cc4)C(=O)C13)O2` (centres undefined), the inhibition was 0.08% (inactive).
As for `COc1ccc(CNC(=O)c2ccc(NC(=O)C3CCCO3)cc2)cc1` (centres undefined), the inhibition was 2.87% (inactive).
Take `O=C(CNC(=O)Cn1ccc2ccccc2c1=O)NCCCN1CCN(c2cccc(Cl)c2)CC1`: the inhibition is 1.63% (inactive).
Take `CCN1CCN(Cc2nc3c(c(=O)n(C)c(=O)n3C)n2CCCc2ccccc2)CC1`: the inhibition is 0.665% (inactive).
Still for that read-out and setting: under `COCc1cc(=O)n2c(-c3ccccc3OC)n[nH]c2n1` stands 2.2% (inactive); under `Cc1ccccc1C(=O)Nc1nnc(-c2ccc(F)cc2)o1`, 0.6% (inactive).
On the same count and under the same terms, next, `COc1ccc(-c2cc(NCCc3ccncc3)n3ncnc3n2)cc1`: 0.97% (inactive); `CCN(CC)c1ccc(NC(=O)c2ccc(NC(=O)C3CCCO3)cc2)c(C)c1` (centres undefined): 0.965% (inactive); `CCC1(C)Cc2c(sc3c2c2ncnn2c2nnc(SCC(=O)NCc4ccco4)n32)CO1` (centres undefined): 0.815% (inactive).
The same measure, in the same setting: next, `CCN(Cc1ccncc1)C(=O)c1cccc(S(=O)(=O)N2CCOCC2)c1`: 1.07% (inactive); `CC(C)c1ccc(-c2nc(N3CCCC3)nc3n[nH]c(N)c23)cc1`: 3.83% (inactive).
`CCOC(=O)N1CCN(C(=O)CCc2nc3sc4c(c3c(=O)[nH]2)CCCC4)CC1`: the inhibition is 2.59% (inactive).
Turning to `COc1ccc(-c2nc(N3CCOCC3)nc3n[nH]c(N)c23)cc1`, the inhibition was 0.26% (inactive).
Same read-out and setting: under `OC(COCc1cccs1)CN1CCN(c2ccccn2)CC1` (centres undefined) stands 2.32% (inactive); under `CCOC(=O)c1cc(NC(=O)OC)c(C)nc1C`, 0.81% (inactive); under `COc1cc(-c2nc3cnccn3c2Nc2ccc3c(c2)OCCO3)ccc1O`, 2.98% (inactive).
On the same count and under the same terms, next, `CN1CCc2c(sc3c2c(=O)n(-c2ccc(Cl)cc2)c2nncn32)C1`: 1.45% (inactive); `C(=N\c1nccs1)/c1c[nH]c2ccccc12`: 2.52% (inactive).
Still for that read-out and setting: next, `CCN1CCN(Cc2nc3c(c(=O)n(C)c(=O)n3C)n2C(C)C(C)=O)CC1` (centres undefined): 1.41% (inactive); `CCCCn1c(C(C)NC(=O)c2cccs2)nc2ccccc21` (centres undefined): 1.42% (inactive).
`CCn1cc(C(=O)NCc2cccnc2)c2cc(OC)c(OC)cc2c1=O`: the inhibition was 1.67% (inactive).
The same measure, in the same setting: next, `O=C1C(Cl)=C(Nc2ccccc2O)C(=O)N1c1ccccc1`: 2.32% (inactive); `O=C(NCc1nc2ccccc2[nH]1)c1ccc(S(=O)(=O)N2CCOCC2)cc1`: 1.77% (inactive).

As usually defined, the viability is a read-out of living cells in per cent, often relative to untreated cells. For orientation: inhibition means the drop in the measured response relative to a control, in per cent.
